Reference: PubChem BioAssay (NCATS)
Values joined by “and” are separate entries in the source; they are usually repeats but may differ in a detail not shown here. Equal entries are not always repeated. Records with an inconclusive call do not appear. Active and inactive are the calls of the source. Unless noted, calls follow the shape of the dose curve; as a rule, active = well fitted curve in either direction with a large enough effect (not every such curve was filed as active); inconclusive = small, poorly fitted or top-dose-only effect, or another doubt; inactive = flat fitted curve, though single readings scatter.

Columns and labels:
[1] = Stat Signaling Pathway (AID 446);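 also: ME-180 cervical cancer cells given 40 pM IL-6 alongside compound; SIE-controlled beta-lactamase reporter measured as 460/530 nm FRET emission ratio; % is scaled to controls: 0 for no effect and ±100 for the full control effect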
In short: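 Normalization used AC90 stimulation (300 pM IL-6) and AC90 inhibition (125 nM pan-JAK inhibitor at 40 pM IL-6). The underlying signal is SIE-driven beta-lactamase in ME-180 cells after 5 h IL-6 exposure with compound.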

[2] = molecular target: Glucocorticoid receptor (Homo sapiens) (UniProt P04150); assay: GR-GFP Redistribution (AID 450;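 active = compounds whose dose series gives a full or clear partial fitted curve of increased nuclear translocation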; also: potency is read from the fitted curve at half-maximal effect); details: U2OS GR-GFP nuclear translocation, laser cytometry, 2 h
Sequence of Glucocorticoid receptor (Homo sapiens) (P04150 whole entry, looked up, the tested form may be a part): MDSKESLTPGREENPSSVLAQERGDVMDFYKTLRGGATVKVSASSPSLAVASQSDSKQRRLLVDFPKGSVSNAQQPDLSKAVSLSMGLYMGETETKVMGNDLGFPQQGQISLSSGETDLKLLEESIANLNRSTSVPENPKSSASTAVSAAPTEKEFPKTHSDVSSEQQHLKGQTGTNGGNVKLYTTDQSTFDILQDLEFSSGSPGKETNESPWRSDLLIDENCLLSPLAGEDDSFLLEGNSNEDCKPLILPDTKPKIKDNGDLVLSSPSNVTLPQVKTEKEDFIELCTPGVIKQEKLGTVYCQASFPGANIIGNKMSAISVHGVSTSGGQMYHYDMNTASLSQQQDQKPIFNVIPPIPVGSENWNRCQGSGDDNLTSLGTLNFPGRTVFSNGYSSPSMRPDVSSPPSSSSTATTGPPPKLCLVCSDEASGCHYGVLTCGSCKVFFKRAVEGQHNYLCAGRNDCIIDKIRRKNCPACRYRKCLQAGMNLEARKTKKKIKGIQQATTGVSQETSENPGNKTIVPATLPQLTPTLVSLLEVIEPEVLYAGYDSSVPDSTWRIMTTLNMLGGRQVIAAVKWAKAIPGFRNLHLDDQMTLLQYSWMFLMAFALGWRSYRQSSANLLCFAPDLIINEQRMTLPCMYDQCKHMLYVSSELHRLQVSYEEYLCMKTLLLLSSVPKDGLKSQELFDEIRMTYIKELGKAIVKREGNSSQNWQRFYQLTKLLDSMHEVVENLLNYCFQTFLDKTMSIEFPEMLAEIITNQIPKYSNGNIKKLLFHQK

[3] = molecular target: Glucocorticoid receptor (Homo sapiens) (UniProt P04150); assay: GR-EFC Redistribution (AID 451; calls by dose curve; also: potency is read from the fitted curve at half-maximal effect); details: CHO-K1 GR-EFC translocation, beta-gal luminescence, 2 h
In short: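 Translocation of GR-ED fusion to nuclear EA restores b-gal, read by luminescence after 1 h room-temperature detection. Engineered CHO-K1 biosensor cells, 1,000/well, exposed 2 h at 37 C to titrations up to 46 uM final.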

[4] = molecular target: Mitogen-activated protein kinase 10 (Mus musculus) (UniProt Q61831); assay: JNK3 AlphaScreen Assay (AID 530);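 also: kinase came from lysate of stimulated human HepG2 cells; signal reports phosphorylation of biotinylated GST-cJun 1-79 at Ser73 with 10 µM ATP; % is scaled to controls: 0 for no effect and ±100 for the full control effect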
In short: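 qHTS titrations with 15 min compound pre-incubation before adding ATP (10 uM final). Read-out: AlphaScreen of Ser73-phosphorylated biotin-GST-cJun using HepG2 lysate JNK3 activated by IL-1β and TNFα.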

[5] = Cell Viability - N2a (AID 540; active = well fitted curve in the direction sought with a large enough effect; an effect the other way counts as inactive or inconclusive;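 also: cells exposed to compound for 40 h at 37 °C; plate controls were DMSO alone for no effect and tamoxifen control for full effect; nearly all actives have a fitted effect of over 45% in size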)
In short: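 Cytotoxicity was scored as loss of cellular ATP in N2a cells, a mouse neuroblastoma line. Compounds are applied in a qHTS concentration series for 40 hr at 37 °C.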

[6] = Cell Viability - NIH 3T3 (AID 541; active = well fitted curve in the direction sought with a large enough effect; an effect the other way counts as inactive or inconclusive;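 also: cells exposed to compound for 40 hours; plate controls were DMSO alone for no effect and tamoxifen positive control for full effect; nearly all actives have a fitted effect of over 25% in size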)
In short: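 Cells seeded at 1000/well, rested 5 hr at 37 °C, then dosed and incubated 40 hr at 37 °C. CellTiter-Glo added, 20 min room temperature, luminescence read. AC50 by Hill fit.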

[7] = Cell Viability - HUV-EC-C (AID 542; active = well fitted curve in the direction sought with a large enough effect; an effect the other way counts as inactive or inconclusive;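 also: cells exposed to compound for 40 hours; % is scaled to controls: 0 for no effect and ±100 for the full control effect; nearly all actives have a fitted effect of over 35% in size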)
In short: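 Cells were seeded at 1000 per well and incubated 5 hr at 37 °C before compound addition. After 40 hr at 37 °C, CellTiter-Glo reagent was added for 20 min and luminescence read. AC50 values came from Hill-equation modelling.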

[8] = Cell Viability - H-4-II-E (AID 543; active = well fitted curve in the direction sought with a large enough effect; an effect the other way counts as inactive or inconclusive;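 also: cells exposed to compound for 40 hours; % is scaled to controls: 0 for no effect and ±100 for the full control effect; nearly all actives have a fitted effect of over 35% in size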)
In short: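 Cells seeded at 1500 per well and rested 5 hr; compounds added; 40 hr incubation at 37 °C; CellTiter-Glo added, 20 min at room temperature; luminescence read. Hill-equation fits gave AC50.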

[9] = Cell Viability - SH-SY5Y (AID 544; active = well fitted curve in the direction sought with a large enough effect; an effect the other way counts as inactive or inconclusive;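 also: cells exposed to compound for 40 hours; 0% = DMSO alone and -100% = 100 µM tamoxifen; nearly all actives have a fitted effect of over 55% in size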); details: SH-SY5Y neuroblastoma cell viability; at 92.2 µM (top of the series)
In short: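 Cells were plated at 1500 per well and allowed 5 hr at 37 °C. Compounds were added across a concentration range and incubated 40 hr at 37 °C. CellTiter-Glo was added for 20 min at room temperature before luminescence reading.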

[10] = Cell Viability - Renal Proximal Tubule (AID 545; active = well fitted curve in the direction sought with a large enough effect; an effect the other way counts as inactive or inconclusive;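 also: cells exposed to compound for 40 hours; 0% = DMSO only and -100% = 100 µM tamoxifen; nearly all actives have a fitted effect of over 40% in size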)
In short: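 Viability taken as intracellular ATP (CellTiter-Glo luminescence) after 40 hr, 37 °C compound treatment of primary proximal tubule cells from rat kidney, 1000 cells/well; Hill-equation fits of qHTS concentration-response data gave AC50.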

CN1CCCN=C1COC(=O)C(O)(c1ccccc1)C1CCCCC1 (configuration not stated)
inactive: outcome [1] | Potency [2] > 20.6 µM

CN/C(=C\[N+](=O)[O-])NCCSCc1csc(CN(C)C)n1
inactive: outcome [1] | Potency [2] > 20.6 µM | Potency [3] > 20.6 µM | outcome [4]

O=C(O)c1ccccc1C(=O)Nc1ccc(S(=O)(=O)Nc2nccs2)cc1
inactive: outcome [1] | Potency [2] > 20.6 µM | Potency [3] > 20.6 µM | outcome [4]

CC1CCc2cc(F)cc3c(=O)c(C(=O)O)cn1c23 (configuration not stated)
inactive: outcome [1] | Potency [2] > 20.6 µM

CCCCOC(=O)c1ccc(N)cc1
inactive: outcome [1] | Potency [2] > 20.6 µM | Potency [3] > 20.6 µM | outcome [4] | outcome [5] | outcome [6] | outcome [7] | outcome [8] | viability change, negative = cytotoxic [9] -11.2% | outcome [10]

CN1C(C)(C)CCCC1(C)C
inactive: outcome [1] | Potency [2] > 46 µM and > 20.6 µM | Potency [3] > 46 µM and > 20.6 µM | outcome [4]

NC(=O)CC[C@@H](N)C(=O)O
inactive: outcome [1] | Potency [2] > 46 µM | Potency [3] > 46 µM | outcome [4]

Cc1c(NC(C)C)c(=O)n(-c2ccccc2)n1C
inactive: outcome [1] | Potency [2] > 20.6 µM | Potency [3] > 20.6 µM | outcome [4]

CCN(CC)CCc1nc(-c2ccccc2)no1
inactive: outcome [1] | Potency [2] > 20.6 µM | Potency [3] > 20.6 µM | outcome [4]

CCc1cccc(CC)c1NC(=O)CN(CC(=O)O)CC(=O)O
inactive: outcome [1] | Potency [2] > 20.6 µM | Potency [3] > 20.6 µM | outcome [4]
